Test [1] deals with Cellular tumor antigen p53 (Homo sapiens) (UniProt P04637). Description: TOX21_p53_BLA_p2_ratio: Tox21 HCT-116 p53 Agonism Beta-lactamase Assay, Ratio, Phase 2 (AID 2283592). The gist of the method: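 HCT116 p53-bla; 4000 cells/well; 5 h pre-incubation; cpd in DMSO, 217-fold dilution; 16 h 37C/5% CO2; CCF4-AM 2 h RT; Ex 405, Em 460/530 ratio; DMSO = baseline; positive fitting direction.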

The target is the same in test [2]. Description: TOX21_p53_BLA_p3_ratio: Tox21 HCT-116 p53 Agonism Beta-lactamase Assay, Ratio, Phase 3 (AID 2283596). The gist of the method:
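HCT116 p53-bla cells (4000/well) given compound in DMSO (217-fold dilution) after 5 h, incubated 16 h at 37C. CCF4-AM substrate 2 h at room temperature; 460/530 nm emission ratio, gain fitted against DMSO.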

Test [3] in a line: TOX21_p53_BLA_p4_viability: Viability Assessment in the Tox21 HCT-116 p53 Agonism Beta-lactamase Assay, Phase 4 (AID 2283597).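 Note: hits lower the luminescence signal meaning cytotoxicity.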 The gist of the method: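 Cells plated, 5 h pre-incubation; DMSO compounds pinned (217-fold dilution); 16 h, 37C/5% CO2; CCF4-AM 2 h RT; CellTiter-Glo 30 min RT; luminescence read.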
Test [4] deals with Cellular tumor antigen p53 (Homo sapiens) (UniProt P04637). Description: TOX21_p53_BLA_p5_ratio: Tox21 HCT-116 p53 Agonism Beta-lactamase Assay, Ratio, Phase 5 (AID 2283599). The gist of the method:
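Beta-lactamase reporter ratio (blue 460 nm over green 530 nm, 405 nm excitation) after 2 h CCF4-AM loading, in HCT-116 cells exposed 16 h at 37 C to compounds pinned at 217-fold dilution. Increases relative to DMSO baseline scored.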

For test [5] the target is unchanged. Description: TOX21_p53_BLA_p4_ratio: Tox21 HCT-116 p53 Agonism Beta-lactamase Assay, Ratio, Phase 4 (AID 2283601). The method in brief:
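Signal is the blue/green (460nm/530nm) ratio of cleaved versus uncleaved CCF4-AM substrate, read after 2 h substrate loading. Cells were HCT116 carrying the p53-responsive beta-lactamase reporter, dosed 16 h at 37C, 5% CO2; CellTiter-Glo measured in parallel.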

Test [6] is described as follows: TOX21_p53_BLA_p5_viability: Viability Assessment in the Tox21 HCT-116 p53 Agonism Beta-lactamase Assay, Phase 5 (AID 2283600). The method in brief: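 4000 cells/well; 5 h pre-incubation; DMSO compounds pin-transferred, 217-fold dilution; 16 h, 37C/5% CO2; CCF4-AM 2 h RT; CellTiter-Glo 30 min RT; luminescence.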
The target of test [7] is Thyroid hormone receptor alpha (Rattus norvegicus) + Thyroid hormone receptor beta (Rattus norvegicus) (UniProt P18113+P63059). As to the kind of experiment: TOX21_TR_LUC_GH3_Antagonist_Followup: Tox21 GH3 Thyroid Hormone Receptor Antagonism Luciferase Follow-Up Assay (AID 2283942). The method in brief:
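Confirmatory qHTS, antagonist mode: T3 (1.0 nM final) + test cpd, 15 conc, 92 uM–5nM final, GH3 rat pituitary line, 24 h, 37C. Luc reporter, RLU vs DMSO.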

In the next test the target is THRA (gene 7067) (UniProt P10827). As to the kind of experiment: TOX21_TRA_COA_Antagonist_Followup_ratio: Tox21 Thyroid Hormone Receptor alpha Antagonism through Coactivator Recruitment Follow-Up Assay, Ratio (AID 2283953). The method in brief: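 520:495 nm emission ratio (excitation 340 nm) reports fluorescein-SRC-2 peptide recruitment to GST-TRα LBD by TR-FRET with Tb anti-GST antibody. Values were normalized to DMSO (0%) and T3 control wells (100%); loss of signal indicated antagonism.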

The nature of test [8]: TOX21_TRB_BLA_Antagonist_Followup_viability: Viability Assessment in the Tox21 Thyroid Hormone Receptor beta Antagonism Beta-lactamase (BLA) Follow-Up Assay (AID 2283961). The method in brief: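 TRβ-bla HEK293T (human TRβ LBD fused to GAL4 DBD), 3,000 cells/well, 2% charcoal-stripped FBS, phenol red-free medium; 18 h compound exposure, 37C; CellTiter-Glo 30 min RT; luminescence, loss-of-signal readout.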

A further test concerns the target THRB (gene 7068) (UniProt P10828). As to the kind of experiment: TOX21_TRB_COA_Antagonist_Followup_ratio: Tox21 Thyroid Hormone Receptor beta Antagonism through Coactivator Recruitment Follow-Up Assay, Ratio (AID 2283967). The method in brief:
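Test compound was incubated with 5.0 nM GST-TRβ LBD in 0.10% BSA. Then 200 nM fluorescein-SRC-2 peptide and 2 nM terbium anti-GST antibody were added. TR-FRET (520:495 nm) was measured and normalized to DMSO and T3 controls.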

Test [9] deals with Retinoic acid receptor RXR-alpha (Homo sapiens) (UniProt P19793). Description: TOX21_TR_RXR_BLA_Antagonist_Followup_ratio: Tox21 Thyroid Hormone Receptor beta Retinoid X Receptor alpha (RXRa) Antagonism Beta-lactamase (BLA) Follow-Up Assay, Ratio (AID 2283972). The gist of the method: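 HEK293T RXRa-bla, 2% charcoal-stripped FBS medium, 16 h compound exposure at 37C, qHTS 11 conc x3. CCF4 FRET ratio ch2/ch1 (460:530), DMSO = baseline, loss-of-signal fit.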

Test [10] is described as follows: TOX21_TR_RXR_BLA_Antagonist_Followup_viability: Viability Assessment in the Tox21 Thyroid Hormone Receptor beta Retinoid X Receptor alpha (RXRa) Antagonism Beta-lactamase (BLA) Follow-Up Assay (AID 2283979). The gist of the method:
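Follow-up compounds (11 concentrations, triplicate) were incubated 16 h at 37C/5% CO2 with HEK293T RXRa-bla cells seeded at 2,500/well in charcoal-stripped-serum medium. ATP content by CellTiter-Glo luminescence gave viability; curves fitted in both directions against DMSO.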

Inconclusive results are not listed. Calls of active or inactive are those of the source. Rule for the calls: active = hit-call score of the fitted dose curve at least 0.9, where 1 is the maximum; inconclusive = response in the unintended direction; inactive = score below 0.9.

Chain of Cellular tumor antigen p53 (Homo sapiens) (P04637 whole entry, looked up): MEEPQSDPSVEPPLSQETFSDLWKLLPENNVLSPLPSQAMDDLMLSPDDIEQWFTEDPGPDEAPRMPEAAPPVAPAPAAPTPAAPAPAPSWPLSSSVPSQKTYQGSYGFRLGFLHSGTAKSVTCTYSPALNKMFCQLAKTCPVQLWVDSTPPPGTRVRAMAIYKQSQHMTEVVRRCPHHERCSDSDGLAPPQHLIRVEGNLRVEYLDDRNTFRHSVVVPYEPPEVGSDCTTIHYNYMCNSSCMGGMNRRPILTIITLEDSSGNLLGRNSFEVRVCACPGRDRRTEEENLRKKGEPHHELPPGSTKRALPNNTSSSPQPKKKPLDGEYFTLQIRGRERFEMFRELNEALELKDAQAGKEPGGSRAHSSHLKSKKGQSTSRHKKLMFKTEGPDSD
Chain of THRA (gene 7067) (P10827 whole entry, looked up, the tested form may be a part): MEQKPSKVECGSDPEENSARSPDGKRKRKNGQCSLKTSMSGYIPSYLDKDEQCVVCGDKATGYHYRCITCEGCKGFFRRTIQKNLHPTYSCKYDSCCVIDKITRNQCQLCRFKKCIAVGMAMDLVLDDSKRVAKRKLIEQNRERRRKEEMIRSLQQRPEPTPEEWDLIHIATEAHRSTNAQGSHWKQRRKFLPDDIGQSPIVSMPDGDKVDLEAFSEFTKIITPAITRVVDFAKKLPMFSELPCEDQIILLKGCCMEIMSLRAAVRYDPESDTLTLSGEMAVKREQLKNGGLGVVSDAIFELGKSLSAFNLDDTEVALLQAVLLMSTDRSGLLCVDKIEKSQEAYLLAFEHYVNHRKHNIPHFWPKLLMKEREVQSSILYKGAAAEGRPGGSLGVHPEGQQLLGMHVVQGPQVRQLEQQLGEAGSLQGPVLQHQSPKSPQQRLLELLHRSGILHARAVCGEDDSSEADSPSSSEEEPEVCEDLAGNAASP
Chain of THRB (gene 7068) (P10828 whole entry, looked up, the tested form may be a part): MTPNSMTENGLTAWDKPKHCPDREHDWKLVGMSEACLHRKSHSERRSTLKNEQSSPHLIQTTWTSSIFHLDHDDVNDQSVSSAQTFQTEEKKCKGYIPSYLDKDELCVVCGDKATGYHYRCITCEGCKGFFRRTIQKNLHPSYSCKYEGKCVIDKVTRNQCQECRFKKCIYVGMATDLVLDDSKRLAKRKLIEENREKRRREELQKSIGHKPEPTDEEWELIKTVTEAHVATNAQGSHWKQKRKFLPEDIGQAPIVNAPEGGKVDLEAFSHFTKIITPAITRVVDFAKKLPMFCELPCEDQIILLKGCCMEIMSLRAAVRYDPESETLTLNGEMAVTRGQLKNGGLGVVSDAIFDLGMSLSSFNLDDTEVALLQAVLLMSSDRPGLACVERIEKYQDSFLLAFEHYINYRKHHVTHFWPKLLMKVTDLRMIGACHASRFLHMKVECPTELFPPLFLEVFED
Chain of Retinoic acid receptor RXR-alpha (Homo sapiens) (P19793 whole entry, looked up): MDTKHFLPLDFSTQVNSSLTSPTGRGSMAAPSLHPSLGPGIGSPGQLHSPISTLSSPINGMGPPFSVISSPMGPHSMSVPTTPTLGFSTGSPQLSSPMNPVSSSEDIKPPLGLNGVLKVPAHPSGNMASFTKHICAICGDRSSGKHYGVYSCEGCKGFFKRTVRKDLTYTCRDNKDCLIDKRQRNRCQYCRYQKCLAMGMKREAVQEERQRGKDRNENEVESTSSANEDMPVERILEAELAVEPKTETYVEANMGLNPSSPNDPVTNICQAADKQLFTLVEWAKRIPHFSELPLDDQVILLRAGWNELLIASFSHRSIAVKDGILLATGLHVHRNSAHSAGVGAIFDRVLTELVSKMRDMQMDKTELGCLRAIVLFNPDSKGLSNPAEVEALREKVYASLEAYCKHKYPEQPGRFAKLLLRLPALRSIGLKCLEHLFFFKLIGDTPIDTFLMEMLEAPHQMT

Consider `COc1ccc(/C=C/c2cc(OC)cc(=O)o2)cc1`, for which the outcome in test [1], in [2], in test [3], in test [4] and in test [5] was inactive.
For the compound `O=C(O)[C@H]1CN(C/C=C/P(=O)(O)O)CCN1`, the outcome in test [1], in [2], in [3], in test [6] and in [5] was inactive.
For `S=C(SSSSSSC(=S)N1CCCCC1)N1CCCCC1`, the result in [1], in test [2], in test [3], in test [6] and in [5] was inactive.
For `CO[C@H]1[C@@H](O)[C@H](N)[C@@H](O[C@H]2O[C@H]([C@H](C)N)CC[C@H]2N)[C@H](O)[C@@H]1N(C)C(=O)CN`, the result in test [1], in test [2], in [3], in test [6] and in test [5] was inactive.
In the case of `CCCCOC(=O)C(=O)Nc1cccc(-c2nn[nH]n2)c1`, the result in test [1], in test [2], in test [3] and in test [6] was inactive.
In the case of `C=C1[C@H](CO)[C@@H](O)C[C@@H]1n1cnc2c(=O)[nH]c(N)nc21`, the outcome in [1], in [2], in [3], in [6] and in [5] was inactive.
Regarding `CN1CCc2c(c3ccccc3n2Cc2ccccc2)C1`, the result in test [1], in test [2], in test [3] and in test [5] was inactive.
For the compound `COc1ccc(-c2cc(C(F)F)nn2-c2ccc(S(N)(=O)=O)cc2)cc1F`, the outcome in [1], in [2], in [3] and in [5] was inactive.
As for `CCN(C)C(=O)Oc1cccc([C@H](C)N(C)C)c1`, the outcome in test [1], in test [2], in test [3] and in test [5] was inactive.
Consider `CO[C@@]1(NC(=O)C2SC(=C(C(N)=O)C(=O)O)S2)C(=O)N2C(C(=O)O)=C(CSc3nnnn3C)CS[C@@H]21` (stereo partly specified), for which the outcome in test [1], in test [2], in [3] and in test [5] was inactive.
Regarding `Cc1ccc(N(CC2=NCCN2)c2cccc(O)c2)cc1`, the AC50 in [1] is 31 µM (active); in [5], 30.4 µM (active). The outcome in test [2] and in [3] was inactive.
Regarding `CCCCOC(=O)CCS`, the result in test [1], in test [2], in test [3], in test [6] and in test [5] was inactive.
Take `OCCOc1ccc(OCCO)cc1`: the outcome in [1], in test [2], in test [3], in test [6] and in test [5] was inactive.
For `O=C(O)CCC/C=C\C[C@@H]1[C@@H](/C=C/[C@@H](O)COc2cccc(Cl)c2)[C@H](O)C[C@@H]1O`, the outcome in test [1], in test [2] and in test [4] was inactive.
Take `COC(=O)c1cccc(Cl)c1`: the result in test [1], in test [2], in [3], in test [6] and in test [5] was inactive.
Turning to `CNC[C@@H]1CC[C@@H](N)[C@@H](O[C@H]2[C@H](O)[C@@H](O[C@H]3OC[C@](C)(O)[C@H](NC)[C@H]3O)[C@H](N)C[C@@H]2N)O1`, the result in test [1], in test [2], in test [3] and in test [6] was inactive.
Regarding `Nc1c2c(nc3ccccc13)CCCC2O` (stereo unspecified), the result in test [1], in test [2], in test [3] and in test [5] was inactive.
Turning to `OCl`, the outcome in [1], in [2], in [3], in [4] and in [5] was inactive.
For the compound `COc1cc(C(=O)NC2CCCNC2)cc(OC)c1OC` (stereo unspecified), the result (in test [1]; in test [2]; in test [3]; in test [5]; in test [7]; in the test with THRA (gene 7067)) was inactive. Further, the call (in test [8]; with THRB (gene 7068); in [9]; in test [10]) was inactive.
Take `CC(=O)OCC[N+](C)(C)C`: the result in test [1], in [2], in [3], in test [6] and in [5] was inactive.
Take `O=C(CCN1CCC(c2ccccc2)C1)c1ccc2c(c1)OCCO2` (stereo unspecified): the result in test [1], in [2], in [3] and in test [5] was inactive. In test [4], the AC50 was 41.1 µM (active).
On to `CCNC(=O)C1CC(C)CCC1C(C)C` (stereo unspecified), for which the outcome in test [1], in [2], in test [3], in test [4] and in [5] was inactive.
`CC1CCCC(=O)C1=O` (stereo unspecified): the result in test [1], in test [2], in [3], in test [6] and in test [5] was inactive.
In the case of `CCCc1nc2c(C)cc(-c3nc4ccccc4n3C)cc2n1Cc1ccc(-c2ccccc2C(=O)O)cc1`, the outcome in test [1], in [2] and in test [4] was inactive.
With `CC(CN(C)C)CN1c2ccccc2S(=O)(=O)c2ccccc21` (stereo unspecified), the outcome in test [1], in test [2], in [4] and in test [5] was inactive.
With `CCOc1ccc(S(=O)(=O)O)c2cccnc12`, the outcome in test [1], in test [2], in test [4] and in test [6] was inactive.
For `O=c1[nH]cnc2c1ncn2[C@@H]1O[C@H](CO)[C@@H](O)[C@H]1O`, the outcome in test [1], in [2] and in test [4] was inactive.
With `Cc1cc(O)ccc1O`, the result in [1], in test [2], in [4] and in [6] was inactive.
For the compound `CCCOCC(C)OCC(C)O` (stereo unspecified), the outcome in test [1], in [2], in [4], in [6] and in [5] was inactive.
For `NC(=O)OCC(O)COc1ccc(Cl)cc1` (stereo unspecified), the outcome in test [1], in [2] and in test [4] was inactive.
Regarding `CCCCCC(N)=O`, the result in test [1], in [2], in test [4], in test [6] and in test [5] was inactive.
For `CC(=O)NC[C@H]1CN(c2ccc(N3CCOCC3)c(F)c2)C(=O)O1`, the result in test [1], in test [2], in [4], in test [6] and in test [5] was inactive.
For the compound `O=C(CCNNC(=O)c1ccncc1)NCc1ccccc1`, the outcome in test [1], in test [2], in test [4], in test [6] and in test [5] was inactive.
Consider `COc1ccc(-c2nc3ccc(C4=NNC(=O)CC4C)cc3[nH]2)cc1` (stereo unspecified), for which the AC50 in test [1] was 17.1 µM (active); in test [2], 21.5 µM (active); in [4], 16.3 µM (active); in test [5] it was 15 µM (active). Further, the call in test [6] was inactive.

One may read the AC50 as the midpoint of the concentration-response curve, whichever way the signal moves.
